Experimental data from PubChem BioAssay (NCATS).
Inconclusive results are not listed. Calls of active or inactive are those of the source. Calls come from the whole dose curve; as a rule, active = well fitted curve in the direction sought with a large enough effect; inconclusive = small, poorly fitted or top-dose-only effect, or another doubt; inactive = no such curve, though single readings can be large; an effect the other way counts as inactive or inconclusive.

Key:
[1] = molecular target: Glutathione peroxidase 1 (Homo sapiens) (UniProt P07203); assay: Primary qHTS Assay for Inhibitors of Recombinant Selenoprotein Glutathione Peroxidase 1 (GPX1) (AID 1845191); note: nearly all actives have a fitted effect of over 65% in size; note: potency is the fitted concentration of half-maximal effect
Glutathione peroxidase 1 (Homo sapiens), sequence (P07203 whole entry, looked up): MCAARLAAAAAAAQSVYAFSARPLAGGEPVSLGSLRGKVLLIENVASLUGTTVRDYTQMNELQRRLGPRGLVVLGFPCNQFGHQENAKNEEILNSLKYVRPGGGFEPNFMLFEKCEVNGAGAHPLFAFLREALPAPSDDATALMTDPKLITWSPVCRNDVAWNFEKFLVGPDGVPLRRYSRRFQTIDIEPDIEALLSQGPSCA
Outline: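 Recombinant GPX1 (10 nM final) was preincubated with compound for 30 min at room temperature, then reacted with 1 mM GSH, 0.5 mM CHP, 0.5 mM NADPH and 100 nM glutathione reductase; NADPH fluorescence (340/450 nm) was read at 0 and 15 min.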

[2] = molecular target: Phospholipid hydroperoxide glutathione peroxidase GPX4 (Homo sapiens) (UniProt P36969); assay: Primary qHTS Assay for Inhibitors of Recombinant Selenoprotein Glutathione Peroxidase 4 (GPX4) (AID 1845192); note: nearly all actives have a fitted effect of over 65% in size; note: potency is the fitted concentration of half-maximal effect
Phospholipid hydroperoxide glutathione peroxidase GPX4 (Homo sapiens), sequence (P36969 whole entry, looked up): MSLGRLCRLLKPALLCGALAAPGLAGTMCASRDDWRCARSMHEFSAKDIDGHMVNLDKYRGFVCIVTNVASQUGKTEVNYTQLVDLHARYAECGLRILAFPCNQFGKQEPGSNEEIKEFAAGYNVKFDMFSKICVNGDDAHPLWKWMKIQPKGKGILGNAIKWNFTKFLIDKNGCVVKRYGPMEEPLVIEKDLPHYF
Outline: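 GR-coupled readout: 100 nM GR, 1 mM GSH, 0.5 mM NADPH; NADPH fluorescence (ex 340/em 450 nm) read at t=0 and after 15 min RT. GPX4 200 nM, preincubated 30 min with compound; substrate 0.5 mM CHP.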

[3] = HepG2 viability counterscreen (readout 2: ATP content) against the NCATS DSHEA and TCM libraries (AID 1794840);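 note: HepG2 cells exposed to substances for about 24 h; 0% is about no effect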
Outline: (§1)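 After HepG2 cells attach for ~4 h, substances are added and incubated ~24 h at 37C, 5% CO2. GF-AFC fluorescence then CellTiter-Glo luminescence give protease and ATP readouts.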

[4] = molecular target: Cytochrome P450 3A4 (Homo sapiens) (UniProt P08684); assay: qHTS for inhibitors of CYP3A4 against the NCATS DSHEA and TCM libraries (AID 1919971);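 note: % is set by controls: 0 for no effect and ±100 for the full control effect; inhibition lowers luminescence from luciferin made by CYP3A4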
Cytochrome P450 3A4 (Homo sapiens), sequence (P08684 whole entry, looked up): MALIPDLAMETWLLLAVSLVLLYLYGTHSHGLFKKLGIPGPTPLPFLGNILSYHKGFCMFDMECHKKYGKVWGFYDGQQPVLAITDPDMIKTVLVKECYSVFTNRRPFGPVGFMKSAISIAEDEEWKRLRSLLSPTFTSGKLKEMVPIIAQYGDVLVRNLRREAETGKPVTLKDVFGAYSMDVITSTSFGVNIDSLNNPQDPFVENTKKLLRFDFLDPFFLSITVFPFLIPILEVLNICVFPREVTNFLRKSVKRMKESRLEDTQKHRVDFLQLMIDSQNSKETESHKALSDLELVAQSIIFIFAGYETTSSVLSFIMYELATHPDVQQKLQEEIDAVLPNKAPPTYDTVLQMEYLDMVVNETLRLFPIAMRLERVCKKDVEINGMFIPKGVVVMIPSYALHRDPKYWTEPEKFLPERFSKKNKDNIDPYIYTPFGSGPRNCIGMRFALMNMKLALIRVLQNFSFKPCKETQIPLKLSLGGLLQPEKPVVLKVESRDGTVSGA
Outline: (§2)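 Light output from converted D-luciferin reports remaining CYP activity. Compounds preincubate with enzyme and substrate for 15 min; NADPH regeneration (1x final) runs the reaction for 30-45 min.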

[5] = molecular target: Cytochrome P450 2D6 (Homo sapiens) (UniProt P10635); assay: qHTS for inhibitors of CYP2D6 against the NCATS DSHEA and TCM libraries (AID 1919972); note: % is set by controls: 0 for no effect and ±100 for the full control effect
Cytochrome P450 2D6 (Homo sapiens), sequence (P10635 whole entry, looked up): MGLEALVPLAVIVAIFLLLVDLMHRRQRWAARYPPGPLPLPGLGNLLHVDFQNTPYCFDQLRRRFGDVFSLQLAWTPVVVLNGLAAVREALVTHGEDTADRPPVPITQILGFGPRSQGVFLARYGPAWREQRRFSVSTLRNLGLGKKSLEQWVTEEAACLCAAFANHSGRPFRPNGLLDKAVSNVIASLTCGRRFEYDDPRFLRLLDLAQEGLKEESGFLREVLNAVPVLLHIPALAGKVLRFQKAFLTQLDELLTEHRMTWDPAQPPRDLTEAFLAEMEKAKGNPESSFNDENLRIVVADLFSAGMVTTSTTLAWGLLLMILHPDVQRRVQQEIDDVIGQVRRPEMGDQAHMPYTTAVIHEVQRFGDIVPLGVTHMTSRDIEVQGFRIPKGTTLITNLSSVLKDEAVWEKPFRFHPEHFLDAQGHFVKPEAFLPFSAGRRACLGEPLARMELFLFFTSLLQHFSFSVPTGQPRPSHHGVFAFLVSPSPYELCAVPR
Outline: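 Steps: enzyme plus luciferin substrate dispensed; test substances pinned; 15 min RT; 1x NADPH regenerating solution added, 30–45 min RT protected from light; detection reagent, 30 min RT; luminescence measured. Minus-enzyme wells as background.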

[6] = molecular target: Cytochrome P450 2C9 (Homo sapiens) (UniProt P11712); assay: qHTS for inhibitors of CYP2C9 against the NCATS DSHEA and TCM libraries (AID 1919973);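 note: luminogenic pro-luciferin CYP2C9 substrate turned into luciferin with NADPH regeneration; series mostly up to about 34 µM; % is set by controls: 0 for no effect and ±100 for the full control effect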
Cytochrome P450 2C9 (Homo sapiens), sequence (P11712 whole entry, looked up): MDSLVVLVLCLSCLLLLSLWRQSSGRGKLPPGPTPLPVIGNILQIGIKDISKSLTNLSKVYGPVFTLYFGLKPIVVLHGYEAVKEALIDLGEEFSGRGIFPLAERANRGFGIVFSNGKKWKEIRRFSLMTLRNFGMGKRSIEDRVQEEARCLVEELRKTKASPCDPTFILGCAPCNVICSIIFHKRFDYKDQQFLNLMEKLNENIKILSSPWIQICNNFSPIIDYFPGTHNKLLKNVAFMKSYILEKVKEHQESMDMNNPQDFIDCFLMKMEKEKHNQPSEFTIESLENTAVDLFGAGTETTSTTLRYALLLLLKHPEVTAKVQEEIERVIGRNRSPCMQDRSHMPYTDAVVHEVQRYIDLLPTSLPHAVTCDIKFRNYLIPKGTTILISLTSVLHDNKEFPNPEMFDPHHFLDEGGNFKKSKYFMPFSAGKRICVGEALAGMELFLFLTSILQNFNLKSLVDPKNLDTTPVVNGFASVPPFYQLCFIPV
Outline: as §2

[7] = molecular target: Cytochrome P450 2C19 (Homo sapiens) (UniProt P33261); assay: qHTS for inhibitors of CYP2C19 against the NCATS DSHEA and TCM libraries (AID 1919974);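 note: luminescence from luciferin released by CYP2C19 oxidation of a pro-luciferin substrate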; note: potency is the fitted concentration of half-maximal effect
Cytochrome P450 2C19 (Homo sapiens), sequence (P33261 whole entry, looked up): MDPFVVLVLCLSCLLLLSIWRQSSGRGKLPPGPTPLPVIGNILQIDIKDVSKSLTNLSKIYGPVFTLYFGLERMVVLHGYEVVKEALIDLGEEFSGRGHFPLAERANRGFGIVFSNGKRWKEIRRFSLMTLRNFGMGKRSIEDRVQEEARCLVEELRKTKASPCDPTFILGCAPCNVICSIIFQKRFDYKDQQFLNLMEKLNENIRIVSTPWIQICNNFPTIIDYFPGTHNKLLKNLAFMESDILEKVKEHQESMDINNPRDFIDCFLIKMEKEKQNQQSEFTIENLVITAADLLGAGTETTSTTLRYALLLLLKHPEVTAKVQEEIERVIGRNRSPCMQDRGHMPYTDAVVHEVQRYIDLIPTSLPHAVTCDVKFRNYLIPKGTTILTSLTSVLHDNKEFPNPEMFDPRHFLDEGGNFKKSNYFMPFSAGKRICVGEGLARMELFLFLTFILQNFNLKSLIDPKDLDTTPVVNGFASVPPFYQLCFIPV
Outline: as §2

[8] = KB-3-1 P-gp reporter qHTS against the NCATS DSHEA and TCM libraries (AID 1919975); note: 0% is about no effect
Outline: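 Cell viability qHTS: 500 KB-3-1 cells/well, substances in titration, ~72 h, 37C; luminescent CellTiter-Glo read.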

[9] = molecular target: Cytochrome P450 1A2 (Homo sapiens) (UniProt P05177); assay: qHTS for inhibitors of CYPIA2 against the NCATS DSHEA and TCM libraries (AID 1919976);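 note: light from luciferin formed by CYP1A2 from a pro-luciferin substrate; series mostly up to about 37 µM; % is set by controls: 0 for no effect and ±100 for the full control effect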
Cytochrome P450 1A2 (Homo sapiens), sequence (P05177 whole entry, looked up): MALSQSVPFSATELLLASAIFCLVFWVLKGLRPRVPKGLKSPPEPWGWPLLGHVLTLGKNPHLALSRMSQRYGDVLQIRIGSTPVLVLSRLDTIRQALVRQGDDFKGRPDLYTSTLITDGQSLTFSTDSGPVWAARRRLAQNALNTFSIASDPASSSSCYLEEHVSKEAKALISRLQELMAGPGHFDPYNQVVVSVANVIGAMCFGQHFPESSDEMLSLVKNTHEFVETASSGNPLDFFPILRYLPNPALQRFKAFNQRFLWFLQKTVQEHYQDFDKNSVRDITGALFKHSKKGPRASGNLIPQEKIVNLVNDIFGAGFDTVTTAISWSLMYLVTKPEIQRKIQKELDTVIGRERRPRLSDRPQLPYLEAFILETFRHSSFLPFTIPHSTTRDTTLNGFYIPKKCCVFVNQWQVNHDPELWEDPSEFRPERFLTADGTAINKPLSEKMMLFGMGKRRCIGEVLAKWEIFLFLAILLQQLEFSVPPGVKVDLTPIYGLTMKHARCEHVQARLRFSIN
Outline: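 In this quantitative HTS, inhibition of recombinant human CYP1A2 was measured as loss of luciferin-derived luminescence. Turnover ran 30-45 min at RT after NADPH regeneration solution was added.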

[10] = qHTS Counterscreen for compound interference against the NCATS DSHEA and TCM libraries (AID 1919978); details: firefly luciferase detection reagent interference, luminescence;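 note: compounds preincubated with 1 µM D-luciferin or buffer before detection reagent; % of control where 0% means no effect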
Outline: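 Interference check: test samples were incubated with D-luciferin (final 1 uM) or buffer only for 15 min, room temperature, in a qHTS titration up to 39.8 uM, then developed with detection reagent and read by luminescence.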

[11] = Dual reporter qHTS for agonist of Pregnane X Receptor (hPXR) against the NCATS DSHEA and TCM libraries: Fluorescence readout (AID 1920058); note: 0% is about no effect
Outline: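 Measures viability of the PXR reporter HepG2 line by protease-substrate fluorescence (405/540 nm), taken 1 h after CellTiter-Fluor addition. Substances are tested as concentration series over a ~24 h exposure, with rifampicin as agonist control.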

[12] = molecular target: Nuclear receptor subfamily 1 group I member 2 (Homo sapiens) (UniProt O75469); assay: Dual reporter qHTS for agonist of Pregnane X Receptor (hPXR) against the NCATS DSHEA and TCM libraries: Luminescence readout (AID 1920059); note: 0% is about no effect
Nuclear receptor subfamily 1 group I member 2 (Homo sapiens), sequence (O75469 whole entry, looked up): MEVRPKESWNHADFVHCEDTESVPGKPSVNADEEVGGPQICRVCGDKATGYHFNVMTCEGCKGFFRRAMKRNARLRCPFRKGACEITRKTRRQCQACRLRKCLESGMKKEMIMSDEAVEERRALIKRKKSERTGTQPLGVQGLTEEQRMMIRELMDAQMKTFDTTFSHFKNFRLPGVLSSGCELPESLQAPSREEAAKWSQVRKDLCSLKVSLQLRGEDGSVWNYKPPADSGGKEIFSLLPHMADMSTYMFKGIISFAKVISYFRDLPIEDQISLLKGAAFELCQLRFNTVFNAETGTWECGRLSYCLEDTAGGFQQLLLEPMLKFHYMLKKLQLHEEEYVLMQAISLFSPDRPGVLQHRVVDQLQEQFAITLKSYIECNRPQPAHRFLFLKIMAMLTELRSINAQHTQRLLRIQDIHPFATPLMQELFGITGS
Outline: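 hPXR-LucHepG2 cells in phenol red-free DMEM with 5% charcoal-stripped FBS, 2000 cells/well, attached 5 h, then exposed 24 h at 37C to compounds; rifampicin as positive agonist control (2.8 nM–92 uM). Luciferase luminescence read.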

[13] = Dual reporter qHTS for antagonist of Pregnane X Receptor (hPXR) against the NCATS DSHEA and TCM libraries: Fluorescence Readout (AID 1920061); note: 0% is about no effect
Outline: (§3)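 hPXR-Luc HepG2 cells exposed 24 h at 37 C to compounds with 2 uM rifampicin in antagonist mode; luciferase luminescence measured by ONE-Glo, with CellTiter-Fluor viability read beforehand.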

[14] = HepG2 viability counterscreen (readout 1: protease activity) against the NCATS DSHEA and TCM libraries (AID 1794841);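 note: cells exposed to compounds for about 24 h before the protease read; 0% is about no effect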
Outline: as §1

[15] = molecular target: Nuclear receptor subfamily 1 group I member 2 (Homo sapiens) (UniProt O75469); assay: Dual reporter qHTS for antagonist of Pregnane X Receptor (hPXR) against the NCATS DSHEA and TCM libraries: Luminescence Readout (AID 1920060);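 note: HepG2 cells carrying hPXR luciferase reporter stimulated with rifampicin at 2 µM; 0% is about no effect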
Outline: as §3

C[C@@H]1CCN(C(=O)CC#N)C[C@@H]1N(C)c1ncnc2[nH]ccc12
inactive: Potency [1] | Potency [2]

C=C/C=C/[C@@H]1OC[C@H](/C=C/C=C/C)[C@H]1O
inactive: Potency [1] | Potency [2]

O=C(O)c1cc(O)c2c(c1)[O][Bi][O]2
inactive: outcome [1] inactive [at 0.4 µM] | outcome [2] inactive [at 0.409 µM]

COC(=O)CCC(=O)CN
inactive: Potency [1]

C[C@H](CCC(=O)O)[C@H]1CC[C@H]2[C@@H]3[C@H](O)C[C@@H]4C[C@H](O)CC[C@]4(C)[C@H]3CC[C@]12C
inactive: Potency [1]

COC(=O)C1=C(C#N)NC(C)=C(C(=O)OC(C)C)C1c1cccc([N+](=O)[O-])c1 (stereo not given)
inactive: Potency [1] | Potency [2]

CC(=O)Oc1c(C)cc(OCC(O)CNC(C)C)c(C)c1C (stereo not given)
inactive: Potency [1] | Potency [2]

CO/N=C(\C(=O)N[C@@H]1C(=O)N2C(C(=O)O)=C(CSc3cnns3)CS[C@H]12)c1csc(N)n1
active: Potency [1] 20.2 µM | Potency [2] 15.8 µM

Cc1cc(C(=O)NNCc2ccccc2)no1
inactive: Potency [1] | Potency [2]

Oc1cc(O)c2c(c1)OC(c1ccc(O)c(O)c1)C(O)C2 (stereo not given)
inactive: outcome [3] | outcome [4] | outcome [5] | Potency [6] | Potency [7] | outcome [8] | outcome [9] | max response [10] 0.755% | outcome [11] | outcome [12] | outcome [13]

CC(=O)OCC(=O)[C@@]12OC3(CCCC3)O[C@@H]1C[C@H]1[C@@H]3CCC4=CC(=O)C=C[C@]4(C)[C@@]3(F)[C@@H](O)C[C@@]12C
inactive: Potency [1] | Potency [2]

Cc1cc(/C=C/c2ccc3cc(N(C)C)ccc3[n+]2C)c(C)n1-c1ccccc1
active: Potency [2] 14.1 µM
inactive: Potency [1]

COC(F)(F)C(Cl)Cl
inactive: Potency [1] | Potency [2]

CCN(CC)Cc1cc(Nc2ccnc3cc(Cl)ccc23)ccc1O
inactive: Potency [1] | Potency [2]

CO[C@H](C(=O)[C@@H](O)[C@@H](C)O)C1Cc2cc3cc(O[C@H]4C[C@@H](O[C@H]5C[C@@H](O)[C@H](O)[C@@H](C)O5)[C@@H](O)[C@@H](C)O4)c(C)c(O)c3c(O)c2C(=O)[C@H]1O[C@H]1C[C@@H](O[C@H]2C[C@@H](O[C@H]3C[C@](C)(O)[C@H](O)[C@@H](C)O3)[C@H](O)[C@@H](C)O2)[C@H](O)[C@@H](C)O1 (stereo not given in full)
inactive: Potency [1]

Cc1c(C)c2c(c(C)c1O)CC[C@@](C)(CCC[C@H](C)CCC[C@H](C)CCCC(C)C)O2
inactive: outcome [3] | outcome [14] | outcome [4] | Potency [6] | Potency [7] | outcome [8] | outcome [9] | max response [10] -0.537% | outcome [11] | outcome [12] | outcome [15] | outcome [13]

CC(=O)OCC(=O)[C@@]1(O)CC[C@H]2[C@@H]3C[C@H](C)C4=CC(=O)C=C[C@]4(C)[C@H]3[C@@H](O)C[C@@]21C
inactive: Potency [1] | Potency [2]

CCCCC(=O)OCC(=O)[C@]1(O)Cc2c(O)c3c(c(O)c2[C@@H](O[C@H]2C[C@H](NC(=O)C(F)(F)F)[C@H](O)[C@H](C)O2)C1)C(=O)c1c(OC)cccc1C3=O
inactive: Potency [1] | Potency [2]

NCc1ccccc1CC(=O)N[C@@H]1C(=O)N2C(C(=O)O)=C(CSc3nnnn3CC(=O)O)CS[C@H]12
active: Potency [1] 5.08 µM | Potency [2] 15.8 µM

COC(=O)[C@H]1[C@H]2C[C@@H]3c4[nH]c5ccccc5c4CCN3C[C@H]2C[C@@H](OC(=O)c2cc(OC)c(OC)c(OC)c2)[C@@H]1OC
active: Potency [2] 17.8 µM
inactive: Potency [1]

CC(C)(C)C(=O)OCOC(=O)[C@@H]1N2C(=O)[C@@H](N=CN3CCCCCC3)[C@H]2SC1(C)C
inactive: Potency [1] | Potency [2]

CC(C)C(=O)OCC(=O)[C@@]12O[C@H](C3CCCCC3)O[C@@H]1C[C@H]1[C@@H]3CCC4=CC(=O)C=C[C@]4(C)[C@H]3[C@@H](O)C[C@@]12C
inactive: Potency [1] | Potency [2]

CC(Oc1ccccc1)C(=O)N[C@@H]1C(=O)N2[C@@H]1SC(C)(C)[C@@H]2C(=O)O (stereo not given in full)
inactive: Potency [1] | Potency [2]

CC1=C(/C=C/C(C)=C/C=C/C(C)=C/C=C/C=C(C)/C=C/C=C(C)/C=C/C2=C(C)CCCC2(C)C)C(C)(C)CCC1
inactive: outcome [3] | outcome [14] | Potency [1] | Potency [2] | outcome [4] | outcome [5] | Potency [6] | Potency [7] | outcome [8] | max response [10] -3.35% | outcome [11] | outcome [12] | outcome [15] | outcome [13]

CCOC(=O)O[C@]1(C(=O)COC(=O)CC)CC[C@H]2[C@@H]3CCC4=CC(=O)C=C[C@]4(C)[C@H]3[C@@H](O)C[C@@]21C
inactive: Potency [1]

CC1=CCC(C(C)(C)O)CC1 (stereo not given)
inactive: outcome [3] | outcome [14] | Potency [1] | Potency [2] | outcome [4] | outcome [5] | outcome [8] | max response [10] -0.821% | outcome [11] | outcome [12] | outcome [15] | outcome [13]
active: Potency [7] 3.55 µM
